Assay outcomes from PubChem BioAssay.
ST2 inh: blocks human ST2 binding to IL-33; Q01638; AlphaLISA ST2-Fc/biotin-IL-33 interaction, 1 h; inhibition, % for hits at 17 µM; hit rate 2.3% among 78,000; in the data active means inhibition above about 30%
Target sequence (Q01638 whole entry, looked up): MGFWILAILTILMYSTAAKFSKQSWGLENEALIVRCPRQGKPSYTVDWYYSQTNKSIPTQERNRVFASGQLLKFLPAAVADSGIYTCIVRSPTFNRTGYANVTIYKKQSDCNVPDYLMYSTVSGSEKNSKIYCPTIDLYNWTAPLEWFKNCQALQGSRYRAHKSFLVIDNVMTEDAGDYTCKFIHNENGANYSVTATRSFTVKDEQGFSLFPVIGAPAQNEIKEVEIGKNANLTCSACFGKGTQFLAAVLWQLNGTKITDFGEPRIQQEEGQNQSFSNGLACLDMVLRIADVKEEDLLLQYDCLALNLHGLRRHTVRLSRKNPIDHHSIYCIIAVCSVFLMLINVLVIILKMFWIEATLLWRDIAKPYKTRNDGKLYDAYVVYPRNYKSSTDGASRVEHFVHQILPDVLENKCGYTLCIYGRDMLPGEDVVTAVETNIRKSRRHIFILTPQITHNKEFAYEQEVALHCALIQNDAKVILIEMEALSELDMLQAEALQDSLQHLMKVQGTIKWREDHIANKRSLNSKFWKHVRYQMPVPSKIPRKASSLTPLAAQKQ
* marks the source's active call; other numbers are inactive results; ! = a repeat was not active. The sample as a whole holds a higher share of hits than the screen did.

For COc1ccc(S(=O)(=O)Nc2ccc(NC(C)=O)cc2)cc1 the results were ST2 inh inactive.
O=C(O)CNc1cc(-c2ccccc2C(F)(F)F)c2cc[nH]c2n1 was read as ST2 inh inactive.
For CCOc1ccc(/C=C2\N=C(c3cccc(F)c3)OC2=O)cc1OC the results were ST2 inh inactive.
`COCc1ccc(C(=O)NCc2ccc3c(c2)n(C)c(=O)n3C)o1` gave ST2 inh inactive.
Cc1ccc(C(N)=NC(=NS(=O)(=O)c2ccccc2)c2ccccc2)cc1 was read as ST2 inh inactive.
`O=C(N1CCOCC1)C12C[C@@H]3C[C@@H](CC(Cl)(C3)C1)C2` gave ST2 inh inactive.
CCN1CCN(Cc2ccc(-c3ccccc3)cc2)CC1 was read as ST2 inh inactive.
Screening Nc1nonc1-c1noc(COc2ccc(I)cc2)n1 returned ST2 inh inactive.
`COc1ccccc1C1CC(=O)N2CN(c3ccc(C)c(Cl)c3)CSC2=C1C#N` (stereo not drawn) gave ST2 inh inactive.
Screening CCC(NC(=O)Cc1nonc1C)c1ccccn1 (stereo not drawn) returned ST2 inh inactive.
`COc1ccc(CNC(=O)c2cc3cc4ccc(OC)cc4nc3s2)cc1` gave ST2 inh 38.0%*.
`CC(=O)NC[C@H]1O[C@@H](CO)[C@@H](O)[C@H]1N1CCN(c2ccccc2)CC1` gave ST2 inh 37.0%*.
Screening Cn1c(=O)c(/C=C/c2cccs2)nc2ccccc21 returned ST2 inh 36.0%*.
Screening CC(C)(C)Sc1ccc(SC#N)s1 returned ST2 inh inactive.
CC(C)NS(=O)(=O)c1cc(NC2CCCCC2)cc(C(=O)NC2Cc3ccccc3C2)c1 was read as ST2 inh 30.0%*.
CCC1CCCCN1CCCNC(=O)c1cc2cc3ccc(Cl)cc3nc2o1 (stereo not drawn) was read as ST2 inh inactive.
For C=CCC1c2cccc(C(=O)O)c2C(=O)N1c1cccc(OC)c1 (stereo not drawn) the results were ST2 inh inactive.
For COCCNc1nc2c(c(=O)n(C)c(=O)n2C)n1Cc1cccc(Br)c1 the results were ST2 inh inactive.
COc1ccc(/C=C2/C(C)=C(C#N)c3nc(N)c(C#N)c(C)c32)c(OC)c1 was read as ST2 inh 43.0%*.
For COc1cc(/C=C2/SC(=O)NC2=O)c([N+](=O)[O-])cc1OC the results were ST2 inh inactive.
For O=C(NCc1ccccc1)C(Cc1ccccc1)N1C(=O)c2ccccc2C1=O (stereo not drawn) the results were ST2 inh inactive.
`O=c1[nH]c(CN2CCCC2)nc2c1C1(CCCC1)Cc1ccccc1-2` gave ST2 inh inactive.
Cc1ccc(C(=O)N2CCC(CCCc3ccccc3)(C(=O)O)CC2)c(=O)[nH]1 was read as ST2 inh inactive.
Screening CCCCOc1cccc(N=Cc2c(C)[nH]n(-c3ccccc3)c2=O)c1 returned ST2 inh 36.0%*.
For Cc1cc(N2C(=O)c3cccc([N+](=O)[O-])c3C2=O)no1 the results were ST2 inh inactive.
For O=C1NC[C@@H](CCC(=O)N2CCN(c3ccccc3)CC2)N2C[C@@H](NCc3ccc(F)cc3)C[C@@H]12 the results were ST2 inh inactive.
`Cc1ccc(CNC(=O)c2cccn3c(=O)c4c5c(sc4nc23)CCCC5)cc1` gave ST2 inh inactive.
Cn1c(=O)c2c(nc(N3CCCC3)n2CCSc2nnnn2-c2ccccc2)n(C)c1=O was read as ST2 inh inactive.
Screening CCOc1ccccc1CN1CCSCC1 returned ST2 inh 31.0%*.
For O=S(=O)(c1ccc(I)cc1)N1CCSC1c1cccc(Cl)c1 (stereo not drawn) the results were ST2 inh inactive.
Screening C=CCN1C(=O)CSc2ccc(C(=O)O)cc21 returned ST2 inh inactive.
CCOC(=O)C1(CC2CC2)CCN(Cc2ccc(SC)cc2)CC1 was read as ST2 inh inactive.
CC1=C[C@@H](CNC(=O)c2ccc(C#N)cc2)[C@H](C(C)C)C[C@H]1CC(=O)Nc1ccccn1 was read as ST2 inh 81.0%*.
CCCN(CCO)C(=O)CC1C(=O)NCCN1C(C)C (stereo not drawn) was read as ST2 inh inactive.
Screening O=C(O)c1ccc(N2C(=O)CC(N3CCN(c4ccccn4)CC3)C2=O)cc1 (stereo not drawn) returned ST2 inh inactive.
For Cc1ccc(N2C(=O)C(N3C(=O)c4cccc([N+](=O)[O-])c4C3=O)C2c2cccs2)cc1F (stereo not drawn) the results were ST2 inh 32.0%*.
CCn1cc(C(=O)N2CCN(C)CC2)c(=O)c2cc(S(=O)(=O)N(C)C3CCCCC3)ccc21 was read as ST2 inh inactive.
For CCC(NC(=O)C1CCN(C(C)=O)CC1)c1ccnn1C (stereo not drawn) the results were ST2 inh inactive.
For O=C(CCCn1cnc2ccccc2c1=O)NCc1c(F)ccc(F)c1F the results were ST2 inh inactive.
For CCN(CC)c1ccc(NS(=O)(=O)c2ccc(OC)cc2)cc1 the results were ST2 inh 35.0%*.
`Cc1nn(C)c(C)c1CN(C(=O)c1ccc(-n2cc(NC(=O)c3cccnc3)cn2)cc1)C1CC1` gave ST2 inh inactive.
CC1=C(C(=O)Nc2ccc(Cl)cc2)C(c2ccc(Cl)cc2Cl)NC(=O)N1 (stereo not drawn) was read as ST2 inh inactive.
`Cc1cc(C(=O)Nc2sc3c(c2C(N)=O)CCCC3)no1` gave ST2 inh inactive.
`Cc1ccccc1S(=O)(=O)Cc1ccc(C(=O)NCC2CCCO2)o1` (stereo not drawn) gave ST2 inh inactive.
For CC1=C[C@@H](CNC(=O)c2ccncc2)[C@H](C(C)C)C[C@H]1CC(=O)NCc1ccc(C#N)cc1 the results were ST2 inh inactive.
For COc1cc(-c2nc3ccccc3c(=O)[nH]2)cc(OC)c1OC the results were ST2 inh inactive.
Screening COc1ccc(-n2ccc3ccccc32)cc1 returned ST2 inh inactive.
COc1ccc(N2C(=N)S/C(=C\c3ccccc3[N+](=O)[O-])C2=O)cc1 was read as ST2 inh 36.0%*.
For Cc1ccc(N2C(=O)S/C(=C\c3ccc4c(c3)OCO4)C2=O)cc1 the results were ST2 inh inactive.
For CN(C)CCNC(=O)c1ccc2c(c1)N(C)C(=O)c1ccccc1S2 the results were ST2 inh inactive.
For COc1cc(OC)c(NC(=O)c2ccc(-c3ccccc3)cc2)cc1Cl the results were ST2 inh inactive.
Screening O=C(Nc1ccccc1O)c1cc2ccccc2oc1=O returned ST2 inh 34.0%*.
`CCN(CC)c1ccc(C2CC(c3ccc(C)cc3)=NN2C(=O)CCC(=O)O)cc1` (stereo not drawn) gave ST2 inh inactive.
`Cc1cc(-n2ccnc2C)n2c(nc3ccccc32)c1C#N` gave ST2 inh inactive.
For N#Cc1c(NC(=O)CSc2ccccc2)sc2c1CCCC2 the results were ST2 inh inactive.
`COc1ccc2cc3cc(C(=O)Nc4ccc(OC)c(OC)c4)oc3nc2c1` gave ST2 inh inactive.
